# Experimental data as given in the supplement of paper PMC10646978.
# ± gives the standard deviation.
# How the values were obtained:
# Conditions in all cases: modulator concentration 10 µM
# [1] = tested on: RAW-Dual (murine macrophage reporter line); test: NF-kB reporter (SEAP) activity fold change vs agonist alone; higher = enhanced NF-kB activity
# Summary of the method: (§1)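 RAW-Dual murine macrophage reporter cells were plated at 50 000 per well in 384-well plates, pin-transferred compound to 10 μM final, and pre-incubated for 1 hour at 37 °C before a PRR agonist was added and the cells incubated overnight. NF-κB activity was read from supernatant SEAP with QUANTI-Blue at 620 nm absorbance, and IRF activity from Lucia luciferase with QUANTI-Luc by luminescence. Each signal was expressed as fold change by dividing by the mean agonist-only control on the same plate. Two replicate plates were averaged, with errors obtained by propagation.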
# [2] = tested on: RAW-Dual (murine macrophage reporter line); test: IRF reporter (Lucia luciferase) activity fold change vs agonist alone; higher = enhanced IRF activity
# Summary of the method: as §1
# [3] = tested on: RAW-Dual (murine macrophage reporter line); test: viability score (confluency relative to resting cells, overnight) (fraction); higher = more viable, active = viable (0.7 or more)
# Summary of the method: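 Compound was added at a final 10 μM to RAW-Dual macrophages in 384-well plates and left overnight. Confluency was imaged with IncuCyte, and two masks were generated in IncuCyte software over all imaged wells. Each viability score is confluency relative to resting cells, and a compound met the cutoff only when both masks were above 70% of resting cells.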
# [4] = agonist: CpG ODN 1826 0.5 ug/mL
Compound,"NF-kB reporter [1, 4]",NF-kB reporter ([1]; agonist: LPS 0.1 ug/mL),NF-kB reporter ([1]; agonist: MPLA […]),IRF reporter ([2]; agonist: 3'3'-cGAMP 10 ug/mL),IRF reporter ([2]; agonist: LPS 0.1 ug/mL),IRF reporter ([2]; agonist: MPLA […]),viability score [3]
O=C(CCCn1nc(-c2ccc(F)cc2)ccc1=O)Nc1cc(Cl)ccc1Cl,1.01 ± 0.16,1.06 ± 0.091,0.989 ± 0.11,1.06 ± 0.066,1.03 ± 0.076,1.11 ± 0.18,1.02 (active)
O=c1[nH]cc(F)c(=O)[nH]1,1.48 ± 0.29,0.887 ± 0.21,1 ± 0.059,1.1 ± 0.059,1.33 ± 0.18,1.01 ± 0.17,0.735 (active)
CCOc1cccc2sc(N(CCCN(C)C)C(=O)c3ccc(Cl)s3)nc12.Cl,0.938 ± 0.042,1.06 ± 0.19,0.898 ± 0.12,0.747 ± 0.093,0.989 ± 0.26,0.954 ± 0.38,0.917 (active)
Cc1cc(C)c(-c2csc(NC(=O)C=Cc3cccs3)n2)c(C)c1,0.618 ± 0.048,0.873 ± 0.091,1.44 ± 0.066,1.02 ± 0.071,1.12 ± 0.097,1.89 ± 0.17,0.8 (active)
CCOc1ccc2nc(N(CCCN(C)C)C(=O)c3ccc(Br)s3)sc2c1.Cl,0.164 ± 0.014,0.836 ± 0.076,0.855 ± 0.13,0.406 ± 0.1,1.14 ± 0.071,0.533 ± 0.083,0.0434 (inactive)
CCC(NC(C)C)C(O)c1ccc(O)c(O)c1 (configuration not stated) [Prestw-749],2.04 ± 0.12,1.13 ± 0.092,1.34 ± 0.13,0.988 ± 0.039,0.96 ± 0.051,1.08 ± 0.25,0.997 (active)
COc1ccc(C(=O)Nc2cccc([N+](=O)[O-])c2)cc1I,1.03 ± 0.083,1.01 ± 0.071,0.95 ± 0.081,0.801 ± 0.037,1.02 ± 0.13,1.04 ± 0.23,0.997 (active)
Cc1ccc(Nc2cc(N3CCCCC3)c(N)c3c2C(=O)c2ccccc2C3=O)cc1,1.26 ± 0.23,1.09 ± 0.067,0.964 ± 0.12,1 ± 0.057,1.56 ± 0.21,1.12 ± 0.12,0.996 (active)
CCOC(=O)C1=C(C)NC(C)=C(C(=O)OC)C1c1ccccc1 (configuration not stated),0.884 ± 0.1,0.831 ± 0.057,1.63 ± 0.059,0.609 ± 0.085,0.896 ± 0.037,0.79 ± 0.06,0.946 (active)
O=c1oc2cc(O)ccc2s1,1.11 ± 0.088,1.02 ± 0.07,1.02 ± 0.026,0.911 ± 0.05,0.962 ± 0.067,0.827 ± 0.074,1 (active)
O=C(CC1CCCCN1S(=O)(=O)c1ccccc1)NCCC1=CCCCC1 (configuration not stated),0.994 ± 0.13,1.21 ± 0.095,0.903 ± 0.13,1.03 ± 0.054,1.23 ± 0.08,1.38 ± 0.11,1.01 (active)
CC(=O)NO,0.863 ± 0.12,0.93 ± 0.071,0.953 ± 0.053,0.834 ± 0.068,0.901 ± 0.15,0.977 ± 0.092,1 (active)
CC(C)(C)C1(O)CC(C(F)(F)F)=NN1C(=O)c1ccc([N+](=O)[O-])cc1 (configuration not stated),0.644 ± 0.056,0.79 ± 0.095,1.01 ± 0.035,1.38 ± 0.13,1.13 ± 0.14,1.66 ± 0.33,0.941 (active)
Cc1ccc(NC(=O)Nc2c(C)nc(N3CCN(C)CC3)nc2C)cc1F,0.993 ± 0.049,1.03 ± 0.11,0.818 ± 0.037,0.925 ± 0.046,1.21 ± 0.083,1.17 ± 0.15,0.97 (active)
CS(=O)(=O)N1CCN(Cc2cc3nc(-c4cccc5[nH]ncc45)nc(N4CCOCC4)c3s2)CC1,0.179 ± 0.029,2.63 ± 0.34,2.94 ± 0.17,0.151 ± 0.0092,1.4 ± 0.24,1.33 ± 0.17,0.888 (active)
OCCN(CCO)CC(O)Cn1c2ccc(Br)cc2c2cc(Br)ccc21 (configuration not stated),0.301 ± 0.024,0.484 ± 0.035,0.617 ± 0.06,0.742 ± 0.024,1.42 ± 0.24,1.35 ± 0.15,0.94 (active)
Br.Cc1nc(C)c(-c2csc(Nc3cccc(C(=O)O)c3)n2)s1,0.754 ± 0.067,0.883 ± 0.082,1.08 ± 0.11,0.882 ± 0.048,1.36 ± 0.087,1.56 ± 0.13,1 (active)
CC(C)C(=O)Nc1ccc([N+](=O)[O-])c(C(F)(F)F)c1,1.42 ± 0.3,1.06 ± 0.077,1.25 ± 0.2,0.762 ± 0.04,0.97 ± 0.11,1.04 ± 0.12,0.968 (active)
Clc1ccc(Cn2c(CN3CCCC3)nc3ccccc32)cc1 [Prestw-227],0.369 ± 0.076,1.12 ± 0.1,1.06 ± 0.14,0.682 ± 0.038,1.07 ± 0.1,1.37 ± 0.18,0.787 (active)
COc1ccc(C(=O)C=Cc2cc(OC)c(OC)cc2OC)c(OC)c1,0.958 ± 0.24,0.902 ± 0.13,0.839 ± 0.067,0.506 ± 0.013,1.15 ± 0.16,1.06 ± 0.17,1 (active)
COC(=O)C(NC(=O)C(C)(C)C)C12CC3CC(CC(C3)C1)C2 (configuration not stated),0.96 ± 0.075,0.892 ± 0.067,0.934 ± 0.094,1.06 ± 0.058,1.38 ± 0.23,1.49 ± 0.3,1.02 (active)
O=c1[nH][nH]c(=O)c2c(N=Cc3cc4c(cc3[N+](=O)[O-])OCO4)cccc12,0.878 ± 0.082,0.823 ± 0.074,0.961 ± 0.096,0.983 ± 0.031,1.13 ± 0.18,1.22 ± 0.28,0.995 (active)
C=C(CC)C(=O)c1ccc(OCC(=O)O)c(Cl)c1Cl [Prestw-259],0.596 ± 0.14,0.588 ± 0.077,0.722 ± 0.049,0.563 ± 0.02,1.85 ± 0.21,1.53 ± 0.17,0.953 (active)
COC(=O)c1cc(NC(=O)c2cc(OC)c(OC)cc2[N+](=O)[O-])cc(C(=O)OC)c1,0.99 ± 0.1,1.03 ± 0.057,0.913 ± 0.074,0.999 ± 0.063,1.59 ± 0.19,1.22 ± 0.091,1.01 (active)
COc1ccc(C(C)NC(=O)c2[nH]nnc2-c2ccc(F)cc2)cc1 (configuration not stated),1.17 ± 0.066,0.983 ± 0.14,1.01 ± 0.054,0.669 ± 0.026,1.01 ± 0.094,0.958 ± 0.15,0.997 (active)
Nc1ccc(S(=O)(=O)NCCO)cc1,0.983 ± 0.07,1.06 ± 0.12,0.996 ± 0.068,0.973 ± 0.042,1.4 ± 0.12,1.07 ± 0.11,1 (active)
